Most compounds without a hit are left out; they make up all but 3.2% or so of the library.
GDH-TPI counter-1: counter-screen for M. tuberculosis FBA inhibitors: GDH-TPI coupled enzymes; actives 1.2% (n = 360,000); inhibition, % at 4.8 µM; AID 588335; GDH-TPI coupled enzyme counterscreen, NADH absorbance; in the data active = inhibition above about 30%;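 note: 0% = DMSO wells and 100% = wells lacking the enzyme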
Mtb betalactam: beta-lactam sensitization of Mtb H37Rv; AID 434955; inhibition, % at 25 µM; M. tuberculosis H37Rv growth with meropenem, percent inhibition; actives 0.27% (n = 330,000); call rule not given here;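 note: growth measured after seven days incubation then overnight dye step; 0% = bacteria only wells and 100% = bacteria with antibiotic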
Rv3671c inh: inhibits the M. tuberculosis serine protease Rv3671c. AID 2606. inhibition, % at 5.96 µM. actives 0.048% (n = 320,000); in the data active = inhibition above about 38%;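 note: extracellular domain of Rv3671c used as enzyme; 0% = enzyme with DMSO and 100% = no enzyme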
Mtb UGM inh: blocks M. tuberculosis UGM enzyme. P9WIQ1. inhibition, % at 10 µM. actives 0.06% (n = 320,000). purified UGM, fluorescence polarization probe displacement; in the data active = inhibition above about 10%, passing the limit was not always enough
Target sequence (P9WIQ1 whole entry, looked up): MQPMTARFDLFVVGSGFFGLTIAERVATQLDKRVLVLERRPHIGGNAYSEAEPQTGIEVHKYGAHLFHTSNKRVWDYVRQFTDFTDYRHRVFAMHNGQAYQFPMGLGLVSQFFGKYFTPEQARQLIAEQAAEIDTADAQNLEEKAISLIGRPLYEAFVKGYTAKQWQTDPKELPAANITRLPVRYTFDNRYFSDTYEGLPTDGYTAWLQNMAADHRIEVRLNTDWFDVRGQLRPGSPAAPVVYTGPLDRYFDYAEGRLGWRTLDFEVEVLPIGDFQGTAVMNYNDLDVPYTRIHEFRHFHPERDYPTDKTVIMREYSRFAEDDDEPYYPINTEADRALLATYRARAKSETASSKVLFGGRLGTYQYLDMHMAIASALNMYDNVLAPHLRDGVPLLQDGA
FBA Mtb inh: inhibits M. tuberculosis FBA enzyme; P9WQA3; purified M. tuberculosis FBA, fluorescence read-out; actives 2.3% (n = 360,000); AID 588726; inhibition, % at 1 µM;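 note: 0% = vehicle and 100% = reference inhibitor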
SSB-PriA inh: inhibitors of Klebsiella pneumoniae PriA binding to SSB C-terminal tail. AlphaScreen SSBct-PriA binding, biotinylated peptide. inhibition, % at 33 µM. actives 0.6% (n = 430,000); in the data active = inhibition mostly above about 37%, no sharp cut-off; inactive = mostly below about 20%;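 note: plate controls were negative control peptide for no effect and reference peptide for full effect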
Mtb FBA inh conf: confirmation of M. tuberculosis fructose-bisphosphate aldolase inhibitors. shares compounds with FBA Mtb inh. purified M. tuberculosis FBA, fluorescence read-out. inhibition, % at 1 µM. actives 78% (n = 5,600). AID 651616;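 note: 0% = vehicle wells and 100% = reference inhibitor wells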
GDH-TPI counter-2: inhibits GDH-TPI coupling enzymes, flagging Mtb FBA hits | shares compounds with FBA Mtb inh | GDH-TPI coupled enzyme counterscreen, fluorescence | inhibition, % at 1 µM | actives 81% (n = 5,600); in the data active = inhibition above about 10%
* marks the source's active call; other numbers are inactive results. Cut-off read from the data, not from the text of the source, unless noted: active = inhibition above about 27%; inactive = the rest.

`CC(=O)OC(C(=O)NCc1ccc2c(c1)OCO2)c1ccccc1Cl` (stereo not drawn) gave GDH-TPI counter-1 4.3, Mtb betalactam -16.0, Rv3671c inh -7.1, Mtb UGM inh -2.3, FBA Mtb inh 105.4*, SSB-PriA inh -9.8, Mtb FBA inh conf 120.2* and GDH-TPI counter-2 91.8*.
For Cc1ccc(-n2c(C)cn(C(=O)c3ccccc3)c2=S)cc1 the results were GDH-TPI counter-1 17.5, Mtb betalactam 12.9, Rv3671c inh 0.0, Mtb UGM inh -2.5, FBA Mtb inh 2.0 and SSB-PriA inh -26.8.
`CCOC(=O)C1=C(C)NC(C)=C(C(=O)OCC)C1c1cccc(C)n1` gave GDH-TPI counter-1 -0.8, Mtb betalactam -3.4, Rv3671c inh -3.4, Mtb UGM inh 0.8, FBA Mtb inh 4.1 and SSB-PriA inh 0.8.
CNC(=O)c1cn2c3c(ccc(Cl)c3c1=O)OC(C)C2 (stereo not drawn) was read as GDH-TPI counter-1 12.1, FBA Mtb inh 37.0*, SSB-PriA inh 7.0, Mtb FBA inh conf 3.3 and GDH-TPI counter-2 -1.8.
Screening CCOC(=O)N1CCN(C(=O)CSc2nnc(NC(=O)Nc3ccc(C)cc3)s2)CC1 returned SSB-PriA inh -11.0.
Screening Cc1cc(C)c2cc(C#N)c(NCCCNC(=O)CCC(=O)O)nc2c1 returned GDH-TPI counter-1 12.4, Mtb betalactam -1.9, Rv3671c inh 6.1, Mtb UGM inh 4.7, FBA Mtb inh 42.1*, SSB-PriA inh -10.5, Mtb FBA inh conf 44.3* and GDH-TPI counter-2 36.5*.
CCOC(=O)Cn1nnc(-c2ccc(OCC(C)C)cc2)n1 was read as GDH-TPI counter-1 4.2, Mtb betalactam 99.6, Rv3671c inh -8.4, Mtb UGM inh 0.6, FBA Mtb inh 1.6 and SSB-PriA inh -14.5.
`COc1ccc(C(=O)N2CCN(c3oc(-c4ccc(F)cc4)nc3C#N)CC2)cc1OC` gave SSB-PriA inh 1.0.
COC(=O)C1CCN(C(=O)c2cc(-c3ccc(Cl)s3)nc3ccccc23)CC1 was read as GDH-TPI counter-1 15.3, Mtb betalactam 26.2, Rv3671c inh -2.1, Mtb UGM inh -2.3, FBA Mtb inh 67.8*, SSB-PriA inh -18.1, Mtb FBA inh conf 146.8* and GDH-TPI counter-2 139.4*.
For Cc1cc(OCC(=O)N2CCC(O)CC2)c2c(C)cc(=O)oc2c1 the results were GDH-TPI counter-1 3.9, Mtb betalactam -0.3, Rv3671c inh 9.5, Mtb UGM inh -1.8, FBA Mtb inh 99.9*, SSB-PriA inh -4.1, Mtb FBA inh conf 141.9* and GDH-TPI counter-2 104.7*.
For COc1ccc(-c2oc3ccc(-c4cc(OC)c(OC)c(OC)c4)cc3c2C(=O)c2ccc(OC)nc2)cc1 the results were GDH-TPI counter-1 13.9, Mtb betalactam -4.3, Rv3671c inh -13.3, Mtb UGM inh -0.1, FBA Mtb inh 0.0 and SSB-PriA inh -0.6.
`CC(=O)c1ccc(S(=O)(=O)N2CCN(c3ccc4nncn4n3)CC2)cc1` gave SSB-PriA inh -2.0.
Screening CCOc1ccc(S(=O)(=O)N2CCN(S(=O)(=O)c3ccc(OCC)c4ccccc34)C(C)C2)c2ccccc12 (stereo not drawn) returned SSB-PriA inh 0.0.
For COc1ccccc1CCNC(=O)Cn1cnc(-c2ccc(C)cc2)cc1=O the results were SSB-PriA inh -5.0.
`Cc1cc(NCc2ccccc2)n2ncc(-c3ccccc3)c2n1` gave GDH-TPI counter-1 13.3, Mtb betalactam 56.6, Rv3671c inh -4.3, Mtb UGM inh -1.0, FBA Mtb inh 28.1*, SSB-PriA inh -24.7, Mtb FBA inh conf 123.3* and GDH-TPI counter-2 123.3*.
CN(C)CCN(C(=O)c1ccc2ccccc2c1)c1nc2cc3c(cc2s1)OCO3 was read as GDH-TPI counter-1 22.3 and FBA Mtb inh 2.3.
COc1ccc(/C=C/C(=O)c2c(C)cc(C)cc2C)cc1 was read as SSB-PriA inh 19.0.
Screening COc1ccc2sc(-c3ccc(SC)cc3)c(C#CC(C)(C)O)c2c1 returned GDH-TPI counter-1 39.0*, Mtb betalactam inconclusive, Rv3671c inh -15.7, Mtb UGM inh 0.9, FBA Mtb inh 30.3*, SSB-PriA inh 6.2, Mtb FBA inh conf -1.0 and GDH-TPI counter-2 -0.3.
Screening Cn1ncn2c(=O)c3c(nc12)-c1ccccc1CC31CCCC1 returned GDH-TPI counter-1 6.9, Mtb betalactam -7.4, Rv3671c inh -2.6, Mtb UGM inh -3.3, FBA Mtb inh 43.7*, SSB-PriA inh -12.9, Mtb FBA inh conf active and GDH-TPI counter-2 active.
For CS(=O)(=O)c1ccc2nc(N(Cc3ccco3)C(=O)Cc3ccc(F)cc3)sc2c1 the results were SSB-PriA inh -15.0.
`CN(CC(=O)Nc1ccc(Cl)c(S(=O)(=O)N(C)C)c1)Cc1ccccc1` gave GDH-TPI counter-1 1.5, Mtb betalactam -2.6, Rv3671c inh 3.6, Mtb UGM inh -0.2, FBA Mtb inh 53.1*, SSB-PriA inh 4.3, Mtb FBA inh conf active and GDH-TPI counter-2 active.
`C=C(Cl)COc1cc(C)cc2oc(=O)cc(CC)c12` gave GDH-TPI counter-1 4.5, Mtb betalactam 1.0, Rv3671c inh -1.0, Mtb UGM inh -0.6, FBA Mtb inh 32.3*, SSB-PriA inh -4.5, Mtb FBA inh conf 146.1* and GDH-TPI counter-2 118.0*.
Screening COc1ccc(C(=O)NCCNc2nc3ccc(C)cc3cc2C#N)cc1 returned GDH-TPI counter-1 8.1, Mtb betalactam 12.9, Rv3671c inh -7.0, Mtb UGM inh 0.0, FBA Mtb inh 46.6*, SSB-PriA inh 4.8, Mtb FBA inh conf 54.7* and GDH-TPI counter-2 42.0*.
`O=C(N/N=C/C(Br)=C\c1ccccc1)c1n[nH]c2c1CCC2` gave GDH-TPI counter-1 23.9, Mtb betalactam inconclusive, Rv3671c inh -7.5, Mtb UGM inh 2.0 and FBA Mtb inh 1.1.
Screening O=C(O)c1cn(-c2ccc(F)cc2)c2cc(N3CCNCC3)c(F)cc2c1=O returned GDH-TPI counter-1 8.8, FBA Mtb inh 33.3*, SSB-PriA inh -5.3, Mtb FBA inh conf 169.9* and GDH-TPI counter-2 136.4*.
Nc1nc2nc(-c3ccc(F)cc3)cc(C(F)(F)F)n2n1 was read as GDH-TPI counter-1 -6.8, Mtb betalactam -0.4, Rv3671c inh 6.0, Mtb UGM inh -1.2, FBA Mtb inh 41.2*, SSB-PriA inh -1.0, Mtb FBA inh conf 50.2* and GDH-TPI counter-2 40.2*.
For COCc1c(Br)c(C)[nH]c(=O)c1C#N the results were GDH-TPI counter-1 18.2, Mtb betalactam 11.2, Rv3671c inh 1.7, Mtb UGM inh -1.6, FBA Mtb inh 32.1*, SSB-PriA inh -2.2, Mtb FBA inh conf 70.9* and GDH-TPI counter-2 49.6*.
`CCCc1nc2oc3c(NCC(C)O)ncnc3c2c2c1CCCC2` (stereo not drawn) gave GDH-TPI counter-1 1.5, Mtb betalactam 0.1, Rv3671c inh -1.4, Mtb UGM inh 0.5, FBA Mtb inh 36.1*, SSB-PriA inh -0.5, Mtb FBA inh conf 68.0* and GDH-TPI counter-2 45.0*.
For CCCN1C=CC(=C/C=C(\C#N)C(=O)OCC)C=C1 the results were Mtb betalactam -0.9, Rv3671c inh -22.9 and Mtb UGM inh -5.7.
Screening c1ccc(-c2cn3ccccc3n2)cc1 returned GDH-TPI counter-1 3.5, FBA Mtb inh 35.3*, SSB-PriA inh 3.4, Mtb FBA inh conf 7.6 and GDH-TPI counter-2 2.5.

Assay outcomes from PubChem.
